# From PubChem BioAssay
# A number with no mark means an inactive call. No rule for the calls is given here.
# Target: Pantothenate synthetase (Mycobacterium tuberculosis (strain ATCC 25618 / H37Rv)) (UniProt P9WIL5)
# Test: Recombinant Mtb pantothenate synthetase (PanC) inhibitors, coupled enzyme, confirmatory (AID 375);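 also: 0% = full reaction with vehicle and 100% = no enzyme background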
# Conditions: coupled enzyme assay; at 10 µM, active compounds read high
# Pantothenate synthetase (Mycobacterium tuberculosis (strain ATCC 25618 / H37Rv)), sequence (P9WIL5 whole entry, looked up): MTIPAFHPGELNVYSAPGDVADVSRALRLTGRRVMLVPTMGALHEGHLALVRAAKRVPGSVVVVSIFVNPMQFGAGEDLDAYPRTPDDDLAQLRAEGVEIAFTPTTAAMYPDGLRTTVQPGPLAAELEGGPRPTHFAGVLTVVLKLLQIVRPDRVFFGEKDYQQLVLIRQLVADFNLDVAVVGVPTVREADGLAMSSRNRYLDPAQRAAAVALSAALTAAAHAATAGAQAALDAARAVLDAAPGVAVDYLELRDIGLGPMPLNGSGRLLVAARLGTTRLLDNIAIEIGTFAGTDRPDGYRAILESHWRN
row,Structure (SMILES),inhibition
1,N#Cc1c(N)n(CCNC(=O)c2cccs2)c2nc3ccccc3nc12,9%
2,O=c1[nH]c(CN2CCN(Cc3ccccc3)CC2)nc2sc3c(c12)CCC3,0%
3,CCN1C(=O)N(CC)C2C1N(C(C)=O)C(=O)N2C(C)=O (configuration not stated),0%
4,Cc1cnn(Cc2ccccc2)c1N,3%
5,C=CCNC(=O)c1ccc(Cl)cc1Cl,0%
6,CCOC(=O)C1CCCN(C/C(O)=C(\C#N)c2nc(-c3ccc(Cl)cc3)cs2)C1 (configuration not stated),5%
7,Cc1ccc(C(=O)CSc2nnc(CNc3ccc(C)cc3C)o2)cc1,7%
